# Test results from PubChem BioAssay.
# A number with no mark means an inactive call.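 How the source made its calls: active means at least 20% inhibition of 6-phosphogluconate dehydrogenase activity; inactive means the rest.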
# Molecular target: 6-phosphogluconate dehydrogenase, decarboxylating (Homo sapiens) (UniProt P52209)
# Assay: inhibition of human phosphogluconate dehydrogenase – biochemical, recombinant enzyme, NADPH absorbance, primary screen (AID 1159550)
# Details: recombinant 6PGD, NADPH absorbance 341 nm; at 10 µM; hits give high values
# 6-phosphogluconate dehydrogenase, decarboxylating (Homo sapiens), sequence (P52209 whole entry, looked up): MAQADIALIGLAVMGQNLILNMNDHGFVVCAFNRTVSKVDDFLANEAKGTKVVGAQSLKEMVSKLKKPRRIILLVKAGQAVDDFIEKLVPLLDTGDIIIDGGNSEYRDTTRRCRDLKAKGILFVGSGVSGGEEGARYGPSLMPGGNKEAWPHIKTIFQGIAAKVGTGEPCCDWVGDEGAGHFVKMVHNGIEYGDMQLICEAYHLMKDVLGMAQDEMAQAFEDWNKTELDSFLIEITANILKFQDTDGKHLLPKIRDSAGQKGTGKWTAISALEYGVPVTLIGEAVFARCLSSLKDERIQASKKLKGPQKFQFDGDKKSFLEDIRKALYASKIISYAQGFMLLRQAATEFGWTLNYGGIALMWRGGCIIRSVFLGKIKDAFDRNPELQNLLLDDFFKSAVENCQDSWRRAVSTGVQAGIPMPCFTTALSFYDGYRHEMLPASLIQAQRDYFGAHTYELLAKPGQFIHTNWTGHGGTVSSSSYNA
row,SMILES,inhibition
1,CC1(C)[C@H](O)CC(=O)[C@@]2(C)[C@@H]1CC(=O)[C@]1(C)[C@H]2CC[C@@]2(C)[C@H](c3ccoc3)OC(=O)[C@H]3O[C@]321,8.09%
2,CN1[C@@H]2C[C@@H]3C[C@H]1[C@H](O)[C@H]2O3,-5.75%
3,COc1cc2c(cc1OC)[C@H]1C(=O)c3ccc4c(c3O[C@H]1CO2)C[C@@H](C(C)C)O4,-1.45%
4,ClC(Cl)=C(c1ccc(Cl)cc1)c1ccc(Cl)cc1,-15%
5,COP(=O)(OC)OC(C)C(C)=O (stereo not drawn),13.2%
6,CN1C2C[C@H](OC(=O)[C@H](CO)c3ccccc3)CC1[C@@H](O)C2 (stereo partly drawn),-3.17%
7,COc1cc2c(cc1OC)C(=O)c1ccc(OC)c(OC)c1OCC(=O)C2,-4.44%
8,O=C1CC2OCC=C3CN4CCC56c7ccccc7N1C5C2C3CC46 (stereo not drawn),-2.71%
9,CO[C@H]1C[C@H](O[C@H]2CC[C@]3(C=O)[C@H]4CC[C@]5(C)[C@@H](C6=CC(=O)OC6)CC[C@]5(O)[C@@H]4CC[C@]3(O)C2)O[C@H](C)[C@H]1O,-5.2%
10,CNC(=O)Oc1cccc2c1OC(C)(C)O2,-4.88%
11,CCC(C)C(=O)c1c(O)c(C)c2oc3c(C)c(O)c(C(=O)C(C)CC)c(O)c3c2c1O (stereo not drawn),4.14%
12,C[C@]12CCC3C(CC[C@H]4C[C@@H](Cl)CC[C@]34C)C1CCC2=O (stereo partly drawn),-16.8%
13,CC[C@@H](C)C(=O)O[C@H]1[C@H](O)[C@H]2[C@@H](CN3C[C@@H](C)CC[C@H]3[C@@]2(C)O)[C@@H]2C[C@]34O[C@]5(O)[C@@H](OC(=O)[C@@](C)(O)[C@@H](C)O)CC[C@@]3(C)[C@@H]5[C@@H](OC(C)=O)[C@@H](OC(C)=O)[C@H]4[C@@]21O,7.64%
